From PubChem BioAssay AID602 (SRMLSC, 2007)
In all, about 85,000 compounds went through this assay and about 35 (0.04%) were called active.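 The calls were made as follows: active = viability drop by adding the cancer drug above about 55%, with treated viability meeting a 40% cutoff (limit read from the data); inactive = the rest, inconclusive results apart.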 For the sample, actives were picked, then their nearest neighbours and some compounds at random.

Assay: reversal of MRP1-mediated doxorubicin resistance, primary screen, H69AR cells, doxorubicin co-treatment (AID 602);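 as to differential viability (reversal): larger differential means the compound sensitizes cells more to doxorubicin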
Settings: CellTiter-Glo, 72 h, at 10 µM; for differential viability (reversal): stronger effect = higher value
[1] = H69AR cells + 2 uM doxorubicin, measured here: viability with 2 uM doxorubicin, stronger effect = lower value
[2] = H69AR cells, measured here: cytotoxicity without doxorubicin

In the case of `O=C(NCCOc1ccccc1)c1ccccc1`, the differential viability (reversal) (H69AR cells + 2 uM doxorubicin) is reported as -3.69% (inactive), the viability [1] is reported as 95.1% and the viability [2] is reported as 91.4%.

In the case of `CCOC(=O)C1=C(CSc2nnnn2C)N(C)C(=O)NC1c1ccccc1` (centres undefined), the differential viability (reversal) (H69AR cells + 2 uM doxorubicin) is reported as 12.1% (inactive), the viability [1] is reported as 81% and the viability [2] is reported as 93.1%.

With `COc1ccc(-n2c(C)csc2=S)cc1` the differential viability (reversal) (H69AR cells + 2 uM doxorubicin) was -2.75% (inactive), the viability [1] was 89.3% and the viability [2] was 86.6%.

For `COc1ccc(Nc2nc(=O)[nH]nc2C)cc1`, the differential viability (reversal) (H69AR cells + 2 uM doxorubicin) was -5.85% (inactive), the viability [1] was 101% and the viability [2] was 95.5%.

With `O=C1CSC(c2cccc(F)c2)N1c1ccc(O)cc1` (centres undefined) the differential viability (reversal) (H69AR cells + 2 uM doxorubicin) was 12.3% (inactive), the viability [1] was 88.2% and the viability [2] was 101%.

For `Cn1c(SCC(=O)C(C)(C)C)nnc1-c1ccccn1`, the differential viability (reversal) (H69AR cells + 2 uM doxorubicin) was 3.29% (inactive), the viability [1] was 95% and the viability [2] was 98.3%.

With `COc1cccc(OC)c1C(=O)Nc1ccc(N2CCCCC2)cc1` the differential viability (reversal) (H69AR cells + 2 uM doxorubicin) was 15% (inactive), the viability [1] was 90.1% and the viability [2] was 105%.

For `COc1ccc(CC(NC(C)=O)C(=O)N2CCN(C(=O)Nc3cccc(Cl)c3)CC2)cc1OC` (centres undefined), the differential viability (reversal) (H69AR cells + 2 uM doxorubicin) was 6.8% (inactive), the viability [1] was 85% and the viability [2] was 91.8%.

For `CO/N=C(/CS(=O)(=O)c1ccc(Br)cc1)c1ccc(OC)cc1`, the differential viability (reversal) (H69AR cells + 2 uM doxorubicin) was -26.9% (inactive), the viability [1] was 58.3% and the viability [2] was 31.4%.

With `Cc1cc2nnc(SCC(=O)N3CCN(c4ccccc4)CC3)n2c(N)n1` the differential viability (reversal) (H69AR cells + 2 uM doxorubicin) was -1.47% (inactive), the viability [1] was 65.8% and the viability [2] was 64.4%.

For `CCCc1nc2scc(-c3ccc(C)cc3)c2c(=O)n1N`, the differential viability (reversal) (H69AR cells + 2 uM doxorubicin) was -37.7% (inactive), the viability [1] was 83.8% and the viability [2] was 46.1%.

In the case of `Cc1ccc(Nc2nnc(SCc3ccccc3)s2)cc1`, the differential viability (reversal) (H69AR cells + 2 uM doxorubicin) is reported as 25.2% (inactive), the viability [1] is reported as 73% and the viability [2] is reported as 98.2%.

With `Cc1cccn2c(=O)c(/C=C(\C#N)S(=O)(=O)c3ccc(Cl)cc3)c(N3CCC(C(N)=O)CC3)nc12` the differential viability (reversal) (H69AR cells + 2 uM doxorubicin) was -6.85% (inactive), the viability [1] was 89% and the viability [2] was 82.2%.

For `O=S(=O)(Nc1ccc(Oc2ncccn2)c(Cl)c1)c1ccc(F)cc1`, the differential viability (reversal) (H69AR cells + 2 uM doxorubicin) was 4.78% (inactive), the viability [1] was 88.8% and the viability [2] was 93.6%.

With `CCNCCC(=O)N1c2ccccc2Sc2ccc(NC(=O)OCC)cc21` the differential viability (reversal) (H69AR cells + 2 uM doxorubicin) was 8.86% (inactive), the viability [1] was 69.7% and the viability [2] was 78.6%.

With `O=S(=O)(NCCc1ccccc1)c1ccccc1` the differential viability (reversal) (H69AR cells + 2 uM doxorubicin) was 7.78% (inactive), the viability [1] was 95.5% and the viability [2] was 103%.

In the case of `O=C(Nc1nnc(SCc2ccccc2)s1)c1ccco1`, the differential viability (reversal) (H69AR cells + 2 uM doxorubicin) is reported as 5.76% (inactive), the viability [1] is reported as 90.2% and the viability [2] is reported as 96%.

In the case of `CCOC(=O)C1C(=O)NCC1c1ccccc1` (centres undefined), the differential viability (reversal) (H69AR cells + 2 uM doxorubicin) is reported as 1.49% (inactive), the viability [1] is reported as 98.4% and the viability [2] is reported as 99.9%.

With `CC1(C)OC(=O)N2CCc3ccccc3C21C` (centres undefined) the differential viability (reversal) (H69AR cells + 2 uM doxorubicin) was 3.59% (inactive), the viability [1] was 88% and the viability [2] was 91.6%.

In the case of `CCn1c(SCC(=O)c2ccc3ccccc3c2)nnc1-c1cccs1`, the differential viability (reversal) (H69AR cells + 2 uM doxorubicin) is reported as 5.66% (inactive), the viability [1] is reported as 98.1% and the viability [2] is reported as 104%.

In the case of `Cc1cc(C)c(NC(=O)CN2CCOCCOCCOCCOCC2)c(C)c1`, the differential viability (reversal) (H69AR cells + 2 uM doxorubicin) is reported as 8.19% (inactive), the viability [1] is reported as 89% and the viability [2] is reported as 97.2%.

In the case of `Cc1ccc(S(=O)(=O)N2CCN(S(=O)(=O)N3CCOCC3)CC2)cc1`, the differential viability (reversal) (H69AR cells + 2 uM doxorubicin) is reported as 3.28% (inactive), the viability [1] is reported as 89.8% and the viability [2] is reported as 93.1%.

With `COc1ccc(-c2cc(C(F)(F)F)nc(NCc3cccnc3)n2)cc1` the differential viability (reversal) (H69AR cells + 2 uM doxorubicin) was 1.23% (inactive), the viability [1] was 91.7% and the viability [2] was 92.9%.

For `COc1ccc(C2C(C#N)=C(/N=C/N3CCOCC3)OC3=C2C(=O)CC(C)(C)C3)cc1OC` (centres undefined), the differential viability (reversal) (H69AR cells + 2 uM doxorubicin) was 12.9% (inactive), the viability [1] was 83.8% and the viability [2] was 96.7%.

In the case of `Cc1ccc(S(=O)(=O)Oc2ccc(/C=N/NC(=O)c3c(Cl)cnn3C)cc2)cc1`, the differential viability (reversal) (H69AR cells + 2 uM doxorubicin) is reported as -3.21% (inactive), the viability [1] is reported as 82.4% and the viability [2] is reported as 79.2%.

With `CC(=O)c1cccc(NC(=O)N2CCCC2C(=O)NCCc2ccccc2)c1` (centres undefined) the differential viability (reversal) (H69AR cells + 2 uM doxorubicin) was 1.66% (inactive), the viability [1] was 89.9% and the viability [2] was 91.5%.

For `Nc1ccc(-n2nncc2-c2ccco2)cc1`, the differential viability (reversal) (H69AR cells + 2 uM doxorubicin) was 59.2% (active), the viability [1] was 39.6% and the viability [2] was 98.8%.

For `CCn1c(-c2ccoc2C)n[nH]c1=S`, the differential viability (reversal) (H69AR cells + 2 uM doxorubicin) was 3.26% (inactive), the viability [1] was 86.2% and the viability [2] was 89.5%.

With `CC1(C)CCc2nc(SCc3ccccc3)c(C#N)cc2C1` the differential viability (reversal) (H69AR cells + 2 uM doxorubicin) was 3.69% (inactive), the viability [1] was 77.7% and the viability [2] was 81.4%.

In the case of `Cc1ccc(CN(N=Nc2nonc2N)c2nonc2N)c(C)c1`, the differential viability (reversal) (H69AR cells + 2 uM doxorubicin) is reported as 2.63% (inactive), the viability [1] is reported as 76.9% and the viability [2] is reported as 79.6%.

With `Cc1ccc2cc(CCNC(=O)c3ccc4c(c3)OCO4)c(=O)[nH]c2c1` the differential viability (reversal) (H69AR cells + 2 uM doxorubicin) was -5.04% (inactive), the viability [1] was 84.9% and the viability [2] was 79.8%.

In the case of `Cc1cccc2c(=O)n3c(nc12)CCCCC3`, the differential viability (reversal) (H69AR cells + 2 uM doxorubicin) is reported as 7.51% (inactive), the viability [1] is reported as 83.8% and the viability [2] is reported as 91.3%.

For `Cc1nnc(SCC(=O)Nc2ncc3c(n2)CC(C)(C)CC3=O)s1`, the differential viability (reversal) (H69AR cells + 2 uM doxorubicin) was 16.1% (inactive), the viability [1] was 79.2% and the viability [2] was 95.3%.

For `Oc1ccccc1CNc1ncc(Br)cc1Br`, the differential viability (reversal) (H69AR cells + 2 uM doxorubicin) was -9.74% (inactive), the viability [1] was 83.2% and the viability [2] was 73.5%.

In the case of `Cc1cc(C(=O)Nc2ccccc2N2CCOCC2)c2ccccc2n1`, the differential viability (reversal) (H69AR cells + 2 uM doxorubicin) is reported as -7.84% (inactive), the viability [1] is reported as 75.7% and the viability [2] is reported as 67.9%.

In the case of `CC(C)NC(=O)CSc1ccccc1C(=O)NCc1ccc2c(c1)OCO2`, the differential viability (reversal) (H69AR cells + 2 uM doxorubicin) is reported as 5% (inactive), the viability [1] is reported as 91.7% and the viability [2] is reported as 96.7%.

In the case of `O=C(c1ccc2c(c1)OCO2)N1CCN(C(=O)c2ccco2)CC1`, the differential viability (reversal) (H69AR cells + 2 uM doxorubicin) is reported as 18.9% (inactive), the viability [1] is reported as 73% and the viability [2] is reported as 91.9%.

In the case of `COC(=O)C1=C(Nc2ccc(C)cc2)C=C(C)C(C(=O)OC)C1c1ccc(F)cc1` (centres undefined), the differential viability (reversal) (H69AR cells + 2 uM doxorubicin) is reported as -31.5% (inactive), the viability [1] is reported as 43.6% and the viability [2] is reported as 12.1%.

In the case of `C=CCc1ccc(OCCOc2cccc(/C=N/n3cnnc3)c2)c(OC)c1`, the differential viability (reversal) (H69AR cells + 2 uM doxorubicin) is reported as 9.09% (inactive), the viability [1] is reported as 71.3% and the viability [2] is reported as 80.3%.

With `Cc1ccc(F)c(NC(=O)CCc2ccccc2)c1` the differential viability (reversal) (H69AR cells + 2 uM doxorubicin) was 2.31% (inactive), the viability [1] was 95.5% and the viability [2] was 97.8%.

In the case of `CC(c1ccccn1)N(CCN(C)C)C(=S)Nc1ccccc1F` (centres undefined), the differential viability (reversal) (H69AR cells + 2 uM doxorubicin) is reported as 16.9% (inactive), the viability [1] is reported as 100% and the viability [2] is reported as 117%.

With `COc1cc(OC)nc(NC(=O)CCl)n1` the differential viability (reversal) (H69AR cells + 2 uM doxorubicin) was 4.9% (inactive), the viability [1] was 93.8% and the viability [2] was 98.7%.

With `Cc1nnc(NC(=O)CCCOc2ccccc2)s1` the differential viability (reversal) (H69AR cells + 2 uM doxorubicin) was 12.8% (inactive), the viability [1] was 80.9% and the viability [2] was 93.7%.

For `O=c1c2ccccc2nc2n1C1(CCCCC1)Cc1ccccc1-2`, the differential viability (reversal) (H69AR cells + 2 uM doxorubicin) was -4.43% (inactive), the viability [1] was 88.2% and the viability [2] was 83.7%.

With `CCOC(=O)c1cnc(SCC(=O)Nc2ccccc2C(=O)OC)nc1N` the differential viability (reversal) (H69AR cells + 2 uM doxorubicin) was 2.9% (inactive), the viability [1] was 84.2% and the viability [2] was 87.2%.

In the case of `CC(C)(C)c1ccc(C(=O)NNC(=O)Cc2ccccc2)cc1`, the differential viability (reversal) (H69AR cells + 2 uM doxorubicin) is reported as 9.15% (inactive), the viability [1] is reported as 85.9% and the viability [2] is reported as 95%.

In the case of `Cc1ccc(-n2c(SCC(=O)NCc3ccc4c(c3)OCO4)nnc2-c2cccnc2)c(C)c1`, the differential viability (reversal) (H69AR cells + 2 uM doxorubicin) is reported as -22.4% (inactive), the viability [1] is reported as 57.5% and the viability [2] is reported as 35.1%.

With `N=c1c2c3c(sc2nc2n1CCCCC2)CCCC3` the differential viability (reversal) (H69AR cells + 2 uM doxorubicin) was 9.08% (inactive), the viability [1] was 75.2% and the viability [2] was 84.3%.
